This note sets out measurements from PubChem BioAssay (NCI).

SMILES strings stand for the structures. Where “and” joins values, the source holds several entries; their conditions need not be identical. Identical values can stand only once. Compounds without any hit were thinned out: in the full panel of roughly 79,000, 15% have a hit. Unmarked numbers belong to inactive results. Calls of active or inactive are those of the source. No stated cut-off is given here; in the data, active means growth inhibition above about 70%; inactive means the rest.

Assay [1] in a line: NCI Yeast Anticancer Drug Screen. Data for the rad50 strain (AID 155).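 Further: 0% = growth of vehicle-only cultures of the same strain.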 To be noted: S. cerevisiae rad50 strain growth inhibition; at 50.0 µM; active compounds read high. The method, boiled down:
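A DNA repair-deficient yeast mutant serves as the test organism; compound-induced growth inhibition is calculated against vehicle-treated cells.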

Assay [2] in a line: NCI Yeast Anticancer Drug Screen. Data for the mec2-1 strain (AID 157). The following applies: S. cerevisiae mec2-1 strain, at 50.0 µM, active compounds read high. The method, boiled down: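 Each compound was tested on mec2-1 yeast, a strain altered in DNA damage repair or cell cycle control. Growth inhibition is reported relative to vehicle.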
The nature of assay [3]: NCI Yeast Anticancer Drug Screen. Data for the sgs1 mgt1 strain (AID 161).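 Further: 0% = growth of cultures given vehicle only.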 To be noted: S. cerevisiae sgs1 mgt1 strain, at 50.0 µM, active compounds read high. Put shortly:
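Mutant yeast exposed to compound; growth scored against vehicle-only wells.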

Assay [4] is described as follows: NCI Yeast Anticancer Drug Screen. Data for the cln2 rad14 strain (AID 165).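 Further: 0% = growth equal to vehicle treated cultures.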 To be noted: S. cerevisiae cln2 rad14 strain, at 50.0 µM, active compounds read high. Put shortly: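 Test compounds were added to cln2 rad14 yeast cultures; inhibition of growth was then determined by comparison with vehicle treatment.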
The nature of assay [5]: NCI Yeast Anticancer Drug Screen. Data for the bub3 strain (AID 167). The following applies: S. cerevisiae bub3 mutant strain, at 50.0 µM, active compounds read high. The method, boiled down:
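Inhibition values come from growth of compound-treated mutant yeast normalised to vehicle-treated controls.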

Assay [6] can be described thus: NCI Yeast Anticancer Drug Screen. Data for the mlh1 rad18 strain (AID 175). The following applies: S. cerevisiae mlh1 rad18 strain growth inhibition; at 50.0 µM; active compounds read high. Put shortly:
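Inhibition values reflect reduced growth of mutant yeast versus vehicle-treated controls following compound exposure; the mutations affect DNA damage repair.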

As to `CSP(=S)(SC)SC`, the growth inhibition in assay [1] was 24%; in assay [2], -5.7%; in assay [3], 13.4%; in assay [4], 22.1%; in assay [5] it was -7.95%; in assay [6], -15.8%.

Consider `CC(C)CC(=O)[O-].N.N.N.N.N.[Co+3].[O-][Cl+3]([O-])([O-])[O-]`, for which the growth inhibition was -4.85% in assay [1]; 23.4% in assay [2]; -19.6% in assay [3]; 21.8% in assay [4]; -10.1% in assay [5]; -19.1% in assay [6].

For `O=S(O)(O)=S.[Co+3].[NH-]CC[NH-].[NH-]CC[NH-].[NH2-].[NH2-]`, the growth inhibition in assay [1] is -8.05%; in assay [2] it was -6.85%; in assay [3] it was 2%; in assay [4], -19.4%; in assay [5], 14.8%; in assay [6] it was 7.05%.

Regarding `O=C(NCCN1CCOCC1)C1(O)N=C(c2ccccc2)c2ccsc2-n2cccc21` (configuration not stated), the growth inhibition in assay [1] is 51.3%; in assay [2], 30.3%; in assay [3], 64.2%; in assay [4], -6.05%; in assay [5], 27.6%; in assay [6] it was 36.5%.

Consider `CC(=O)OC1CC(OC2C(O)CC(OC3C(O)CC(OC4CCC5(C)C(CCC6C5CCC5(C)C(C7=CC(=O)OC7)C(O)CC65O)C4)OC3C)OC2C)OC(C)C1OC1OC(CO)C(O)C(O)C1O` (configuration not stated), for which the growth inhibition in assay [1] is 18.1%; in assay [2] it was 8.8%; in assay [3], -12.8%; in assay [4], 8.1%; in assay [5], 21.8%; in assay [6], 10.8%.

With `NC1(P(=O)(O)O)CCCCC1`, the growth inhibition in assay [1] was 2.5%; in assay [2], -3%; in assay [3] it was -22.4%; in assay [4], -52%; in assay [5], -31.6%; in assay [6] it was -10.5%.

`CN(C)C(=O)Oc1c(Cl)cc(S(=O)(=O)F)cc1Cl`: the growth inhibition in assay [1] was 26.4%; in assay [2], 0.8%; in assay [3], 12.7%; in assay [4], 12.8%; in assay [5], 2.65%; in assay [6], 12.4%.

For the molecule `CCN1CCCc2cc3c(C(F)(F)F)cc(=O)oc3cc21`, the growth inhibition in assay [1] was -6.3%; in assay [2], -12.4%; in assay [3] it was -10%; in assay [4], -4.05%; in assay [5], -6.45%; in assay [6], -11.8%.

Consider `Cc1ccccc1N`, for which the growth inhibition was 4.1% in assay [1]; -14.4% in assay [2]; -1.15% in assay [3]; -1.7% in assay [4]; -1.55% in assay [5]; 4.4% in assay [6].

On to `CC(=O)NC(Cc1ccc(N(CCCl)CCCl)cc1)C(=O)NC(CC(C)C)C(=O)O` (configuration not stated), for which the growth inhibition in assay [1] is 2.85%; in assay [2] it was 22.6%; in assay [3], -4.15%; in assay [4] it was 5.75%; in assay [5], 2.7%; in assay [6], 21.7%.

`O=C(O)c1cc(I)cc(I)c1I`: the growth inhibition in assay [1] is -5.55%; in assay [2], -16.1%; in assay [3], -34.5%; in assay [4], -70.2%; in assay [5] it was 1.25%; in assay [6], 12.7%.

As to `COc1ccc(C(OCC2OC(n3ccc(NC(=O)c4ccccc4)nc3=O)CC2OP2(=S)SCCS2)(c2ccccc2)c2ccc(OC)cc2)cc1` (configuration not stated), the growth inhibition was 10.6% in assay [1]; -13.1% in assay [2]; -4.1% in assay [3]; 10% in assay [4]; 37% in assay [5]; 78.7% (active) in assay [6].

On to `CN(C)c1ccc(-c2ccc(N(C)C)cc2)cc1`, for which the growth inhibition in assay [1] was -10.6%; in assay [2] it was 7.3%; in assay [3], 5.45%; in assay [4] it was 17.6%; in assay [5], 3.2%; in assay [6], -2.6%.

In the case of `C=C(C)CCP(=S)(OCC)OCC`, the growth inhibition in assay [1] is -27.9%; in assay [2], -18.3%; in assay [3], -24.2%; in assay [4], -22.7%; in assay [5] it was 5.45%; in assay [6], -3.45%.

Regarding `CC1=NN(c2ccccc2)C(=O)C1N=Nc1ccc([As](=O)(O)O)c(O)c1` (configuration not stated), the growth inhibition is 15.9% in assay [1]; -8.6% in assay [2]; -6.8% in assay [3]; -19.9% in assay [4]; -26.5% in assay [5]; -3.65% in assay [6].

Regarding `O=[N+]([O-])C1CC/C(=N/O)c2nonc21` (configuration not stated), the growth inhibition in assay [1] is 0.3%; in assay [2], 9.5%; in assay [3], 18.5%; in assay [4], 19.6%; in assay [5], 5.3%; in assay [6], 18.6%.

With `C[n+]1c[se]cn1`, the growth inhibition in assay [1] is -2.9%; in assay [2], 9.25%; in assay [3], -8.2%; in assay [4], 1.2%; in assay [5] it was -14.1%; in assay [6], 0.55%.

Consider `O=CNc1ccc(Cl)cc1C(=O)c1ccccc1`, for which the growth inhibition in assay [1] is 9.8%; in assay [2], -0.35%; in assay [3], 15.2%; in assay [4] it was 28.8%; in assay [5], 21.6%; in assay [6] it was 4.4%.

Take `CC1OC(O[C@@H]2C=C3CC[C@@H]4[C@H](CC[C@]5(C)[C@@H](c6ccc(=O)oc6)CC[C@]45O)[C@@]3(C)CC2)C(O)C(O)C1O` (some centres not stated): the growth inhibition in assay [1] was 2.85%; in assay [2], -37.5%; in assay [3] it was -25%; in assay [4] it was 13.1%; in assay [5] it was -15.9%; in assay [6], 4.7%.

Take `CCOC(OCC)C(CC)[Se]c1ccccc1` (configuration not stated): the growth inhibition was 4.45% in assay [1]; -9.6% in assay [2]; 13.4% in assay [3]; 0.6% in assay [4]; 2.7% in assay [5]; -7.9% in assay [6].

In the case of `C[P+](CCl)(CCl)CCl`, the growth inhibition was 5.45% in assay [1]; -6.45% in assay [2]; -11.7% in assay [3]; -7.3% in assay [4]; -7.6% in assay [5]; -10% in assay [6].

`O=c1ccc(=O)[nH][nH]1`: the growth inhibition was 6.25% and 36.3% and -4.05% in assay [1]; 10.2% and 23.1% and -12.5% in assay [2]; 5.6% and 7.25% and -6.05% in assay [3]; 3.85% and 27.6% and -7.1% in assay [4]; 1.65% and 30% and 26.9% in assay [5]; 10.8% and 16.1% and 6.25% in assay [6].
